# Test results as given in PubChem BioAssay AID1662 (Broad Institute, 2009).
# Hit rate of the full screen: of about 300,000 compounds, about 4,000 (1.3%) were called active. The list comes from a sample in which actives are over-represented; it also holds similar structures and randomly drawn compounds. Unmarked numbers belong to inactive results.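 The calls were made as follows: active = mean replicate score, as percent of positive control median, at least 50; inconclusive = mean below 50 but one replicate at or above 50; inactive = mean and every replicate below 50.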
# Experiment: kanamycin survival loss of SKKanGAS strain – BacTiter-Glo luminescence, streptokinase expression inhibitor project, primary screen (AID 1662);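 also: strain carries kanamycin resistance gene driven by streptokinase promoter and grows in 40 µg/ml kanamycin; loss of luminescence reflects streptokinase promoter inhibition or plain growth inhibition; 0% = median of DMSO wells and 100% = positive control at its reference dose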
# Conditions: S. pyogenes SKKanGAS, kanamycin growth, 6 h, at 7.5 µM, stronger effect = higher value
row,Structure (SMILES),inhibition
1,CC1=C(C(=O)Nc2ccccc2)C(c2cccs2)C(C#N)=C(SCC#N)N1 (stereo not given),15.4%
2,O=C(NC1CCN(C(=S)NCc2ccco2)CC1)c1ccc(F)cc1,13.3%
3,O=C(Cn1cnc2ccccc21)Nc1ccccc1-c1ccccc1,0.579%
4,COC(=O)C1=C(C)NC2=C(C(=O)c3ccccc32)C1c1ccc(-c2ccc(C(=O)O)cc2)o1 (stereo not given),60.6% (active)
5,Cc1ccc(C2CCN(C(=S)Nc3cccc(Cl)c3)C2)cc1 (stereo not given),14.8%
6,CC(C)(C)NC(=O)C(=O)NN=C1CCCCCCC1,-3.09%
7,Oc1ccc(Br)cc1/C=N/Nc1ccccn1,106% (active)
8,CCOC(=O)c1ccc2c(c1)nc(SCC(=O)NC(C)C)n2CC,-3.36%
9,CCOC(=O)c1oc2ccccc2c1NC(=O)c1cccs1,-5.47%
10,Oc1c(CN2CCN(c3ccc(F)cc3)CC2)cc(Cl)c2cccnc12,81.2% (active)
11,COc1ccccc1NC(=O)CSc1nc2sc(C)c(C)c2c(=O)n1Cc1ccco1,52.6% (active)
12,CC1Cc2cc(/C(O)=C3\C(=O)C(=O)N(Cc4cccnc4)C3c3ccccc3F)ccc2O1 (stereo not given),12.9%
13,O=C(NCCN1CCOCC1)c1cc(-c2cccs2)nc2ccccc12,-10.4%
14,Cc1ccc(C(CNC(=O)Nc2cccc(C)c2)N2CCN(C)CC2)cc1 (stereo not given),-5.31%
15,O=C1c2ccccc2C(=O)C1c1ccccc1F,0.629%
16,Fc1ccccc1CNC(=S)Nc1ccc(Cl)cc1,18%
17,O=c1[nH]oc(O)c1-c1ncc(C(F)(F)F)cc1Cl,-8.5%
18,COC(=O)c1ccc(NC(=O)C23CC4CC(C2)CC(n2cnc(Cl)n2)(C4)C3)cc1,-3.03%
19,Cc1ccc(Cl)cc1N1CCN(C(=O)c2cccc3c(=O)c(C)c(-c4ccccc4)oc23)CC1,52.6% (active)
20,COc1cc(C)c(S(=O)(=O)N2CCOCC2)c(C)c1C,0.811%
21,COc1ccc(/C=N/NC(=O)C2CC2)c(OC)c1OC,14.5%
22,Cc1cccc(NC(=S)Nc2ccc3cn[nH]c3c2)c1,2.46%
23,CCNC(=O)c1cnn(-c2ccccc2)c1-c1ccccc1,-2.93%

row,Structure (SMILES),inhibition
1,O=C(N/N=C/c1cc(Br)c(O)c([N+](=O)[O-])c1)C(O)(c1ccccc1)c1ccccc1,4.7%
2,COCC1CCCN(C(=O)c2ccc3oc(C(C)C)nc3c2)C1 (stereo not given),-3.17%
3,COc1ccccc1-c1nc(SC)n[nH]1,-1.68%
4,COc1cc2ccccc2cc1C(=O)Nc1nc(C)c(C(C)=O)s1,-5.23%
5,CC(=O)O[C@H]1CC[C@@]2(C)[C@@H](CC[C@@H]3[C@@H]2CC[C@]2(C)[C@@H](C(C)(C)O)C[C@@H]32)C1,29%
6,Cc1cc(C(=O)OCC(=O)NCc2ccco2)c(C)n1-c1ccccc1,2.24%
7,CCn1cc(C(=O)NCCO)c(=O)c2cc(F)c(N3CCN(C)CC3)cc21,1.21%
8,COc1cc(/C=N/Nc2nn3cnnc3c3ccccc23)cc(OC)c1OC,-2.2%
9,Cc1nc2c(-c3ccccc3)c(C)[nH]n2c(=O)c1Cl,18.8%
10,CC1CN(C(=S)Nc2ccccc2F)CC(C)O1 (stereo not given),-2.73%
11,Cc1cc(Cl)c2oc(C(=O)N3CCC(O)(c4ccccc4)CC3)c(C)c2c1,64.2% (active)
12,N#Cc1c(-c2cccs2)nc(SCC(=O)c2ccc(Br)cc2)[nH]c1=O,55.8% (active)
13,COc1cc(/C=N/Nc2nc3ccccc3s2)ccc1O,-7.58%
14,COc1cc(-c2nnc(NC(=O)C3=COCCO3)o2)cc(OC)c1OC,2.37%
15,O=C(NCCOc1ccccc1F)Nc1ccc(Br)cc1,-7.4%
16,Cc1ccsc1CNn1cnnc1SCc1ccccc1F,-0.394%
17,CCOC(=O)c1c(-c2ccccc2)oc2cc(Br)c(O)cc12,12.5%
18,Cn1cccc1C(=O)N1CCc2ccccc2C1,10.2%
19,Cc1ccc(C(=O)Nc2nc(N)n(-c3ccccc3)n2)cc1,5.73%
20,CC1CCCCC1NC(=O)CCS(=O)(=O)c1ccc2c(c1)NC(=O)CO2 (stereo not given),6.59%
21,COC(C/C=C/C(=O)[C@@H](C)OCc1ccccc1)OC,-2.55%
22,Cc1ccc(S(=O)(=O)N2CCC(C(=O)OCC(=O)N(C)c3ccccc3)CC2)cc1C,-2.14%
23,Oc1ccccc1C=NC1CCCCC1N=Cc1ccccc1O (stereo not given),-8.77%

row,Structure (SMILES),inhibition
1,Cc1nc2ccc(S(=O)(=O)N(C)CC(=O)NC(C)c3ccccc3)cc2s1 (stereo not given),-15%
2,O=C(N/N=C/c1cc(Cl)cc([N+](=O)[O-])c1O)C(O)(c1ccccc1)c1ccccc1,94.7% (active)
3,CCc1cc(=O)oc2c(C)c(OCC(=O)N3CC[C@@]4(O)CCCC[C@H]4C3)ccc12,-5.4%
4,COc1cc(OC)c(OC)cc1CN1CCN(C(=O)c2cccc3ccccc23)CC1,-1.09%
5,CCCCc1nc(NCc2ccccc2)c(C#N)c2c1CCCC2,60% (active)
6,COCc1ccc(C(=O)NC2CC(C)(C)Cc3c2cnn3-c2ccc(C)cc2)o1 (stereo not given),-6.03%
7,CCO[C@@H]1OC(C(N)=O)=C[C@H](c2ccc(Br)cc2)[C@H]1CCCO,0.82%
8,COc1ccc(NC(=O)CSc2nc3ccccc3c(=O)n2C)cc1,-4.23%
9,Cc1ccc2c(c1)c1ncnc(N3CCc4ccccc4C3)c1n2C,47.1%
10,CCN1CCN(C(c2cccnc2)c2cc(Cl)c3cccnc3c2O)CC1 (stereo not given),28.1%
11,CCOCCCNc1nc(-c2ccccc2)nc2ccccc12,-2.19%
12,O=C(NNC(=S)NC(=O)c1cn(-c2ccccc2)nc1-c1ccccc1)c1ccncc1,99.7% (active)
13,COc1cc(C2C(C(=O)c3ccco3)=C(O)C(=O)N2c2cc(C)on2)ccc1OCc1ccccc1 (stereo not given),2.64%
14,CSc1ccc(S(=O)(=O)Nc2cccc(F)c2)cc1,7.04%
15,Cc1cccc(NC(=S)Nc2ccc(Cl)c(Cl)c2)c1,82% (active)
16,O=C(Nc1ccccc1F)c1ccc2c(c1)OCO2,2.8%
17,CC1(C)Cc2c(sc(NC(=O)C(=O)NCC3CCCO3)c2C(=O)O)CO1 (stereo not given),2.62%
18,O=C(Nc1ccccc1Cl)Nc1cccc2cccnc12,-4.43%
19,CCOc1ccc2[nH]c(=O)c(CN(CCCO)S(=O)(=O)c3ccc(F)cc3)cc2c1,0.803%
20,CC(C)c1ccccc1OCC(O)CN(CC(O)COc1cccc2ccccc12)C(C)C (stereo not given),97.9% (active)
21,Cc1cccc(NC(=S)Nc2ccc(Br)cc2)c1,5.45%
22,CCc1ccc2nc3sc(C(=O)Nc4nnc(CC)s4)c(N)c3cc2c1,95.3% (active)
23,CCOC(=O)C1=C(c2ccc(OC)cc2)C(=O)c2ccccc2C1=O,54.9% (active)

row,Structure (SMILES),inhibition
1,Cc1ccc(C(=O)Nc2nnc(C3=COCCO3)o2)cc1C,85.9% (active)
2,COc1cc(OC)cc(C(=O)NC(=S)N2CCN(c3ccc(C(F)(F)F)cc3[N+](=O)[O-])CC2)c1,86.6% (active)
3,CCOC(=O)C1=C(C)Nc2sc(C(=O)c3ccc(Br)cc3)c(N)c2C1c1ccc(C(=O)OC)cc1 (stereo not given),22%
4,Cc1ccc(NC(=S)NC(=O)c2ccc(-c3ccccc3)cc2)cc1,9.46%
5,O=S(=O)(NC1CCCCC1N1CCCCC1)c1ccc(Cl)cc1 (stereo not given),1.78%
6,COC(=O)N/N=C/c1ccc(-c2ccc(Cl)c(Cl)c2)o1,-12.4%
7,COc1ccccc1C(=O)NCCC(=O)NN1C(=O)NC2(CCCCC2)C1=O,-9.03%
8,C#CCNC(=O)C1=C[C@@H](c2ccccc2)[C@H](CCCO)[C@@H](OCC)O1,0.924%
9,CCCCCCCCCCCCC(NC(C)=O)(C(=O)OCC)C(=O)OCC,61.2% (active)
10,COc1ccccc1CCC(=O)OCC(=O)N1CCN(S(=O)(=O)c2ccc(C)cc2C)CC1,-9.85%
11,NC(=O)c1nnsc1-c1ccc(-c2snnc2C(N)=O)cc1,2.07%
12,Cc1cccc(N(CC(=O)N=Nc2c(O)[nH]c3ccccc23)S(C)(=O)=O)c1C,15.7%
13,O=C(Nc1ccccc1)N1CCN(C(=O)Nc2ccccc2)CC1,3.57%
14,CCCCCCOc1ccc(OC(=O)c2cccnc2)cc1,-1.41%
15,CCCC(CCC(=O)OC)(C(=O)OCC)c1csc(N)n1 (stereo not given),-8.11%
16,COc1cc(/C=N\Nc2nc(-c3cccs3)c(NC(C)=O)s2)ccc1O,1.83%
17,COc1ccc(OC)c(NC(=O)c2ccc3c(c2)CCN3S(C)(=O)=O)c1,-4.51%
18,Cc1c(Cl)c([N+](=O)[O-])nn1CCCC(=O)Nc1cc(Cl)ccc1Cl,-2.88%
19,C[C@H]1CC[C@]2(O[C@@H](CCO)C[C@@H](O)[C@@H]2O)O1,-3.21%
20,CCOC(=O)c1c(-c2ccc(C)cc2)csc1/N=C(\C)C1=C(O)c2ccccc2C1=O,8.34%
21,CN(C(=O)CN1C(=O)NC(C)(CCc2ccccc2)C1=O)c1ccccc1 (stereo not given),-1.34%
